Among all 88,000 compounds or so, about 260 (0.3%) were called active. The full list was thinned out, with actives kept by preference. Values without a mark were called inactive.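 Rule for the calls: active = compounds that reduce the energy-transfer binding signal between the protein and its labelled peptide by more than half; inactive = the rest.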
What follows are compounds tested against Mothers against decapentaplegic homolog 3 (Homo sapiens) (UniProt P84022) (assay: blockers of Smad3 binding to FoxH1 – biochemical, TR-FRET, primary screen (AID 630;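 note: 0% = Smad3 plus labelled peptide maximal FRET and 100% = peptide-only background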)). Conditions: TR-FRET Smad3/Dy647-FoxH1 peptide binding, europium anti-His; at 25 µM; stronger effect = higher value.
Sequence of Mothers against decapentaplegic homolog 3 (Homo sapiens) (P84022 whole entry, looked up): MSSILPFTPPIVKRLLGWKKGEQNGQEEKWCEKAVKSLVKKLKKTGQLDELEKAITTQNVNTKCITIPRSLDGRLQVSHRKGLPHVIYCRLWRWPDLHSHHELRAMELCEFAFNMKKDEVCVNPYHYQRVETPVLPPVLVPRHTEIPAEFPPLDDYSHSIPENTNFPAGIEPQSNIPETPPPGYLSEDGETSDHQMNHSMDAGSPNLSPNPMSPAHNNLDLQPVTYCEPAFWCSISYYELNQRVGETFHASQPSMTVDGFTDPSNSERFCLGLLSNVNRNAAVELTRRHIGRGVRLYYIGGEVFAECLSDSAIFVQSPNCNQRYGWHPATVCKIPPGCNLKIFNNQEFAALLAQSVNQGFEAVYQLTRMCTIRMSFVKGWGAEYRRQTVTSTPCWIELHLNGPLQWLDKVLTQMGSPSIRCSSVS

| SMILES | inhibition |
| --- | --- |
| Cc1cc(C)c(S(=O)(=O)N2C=CC(C(F)(F)F)=NCC2)c(C)c1 | -6.95% |
| O=C(COc1ccccc1)Nc1nonc1NC(=O)COc1ccccc1 | 8.67% |
| Cc1cccc(C(=O)Nc2ccccc2N2CCN(c3ccc(F)cc3)CC2)c1 | 3.31% |
| N#CC1=C(N)N(c2ccccc2)C2=C(C(=O)CCC2)C1c1ccccc1 (centres undefined) | -6.32% |
| Cn1cnc([N+](=O)[O-])c1Nc1ccccc1O | -0.46% |
| O=C(O)c1c(Br)c(Br)c(Br)c(Br)c1C1c2ccc(O)cc2Oc2cc(O)ccc21 | 93.1% (active) |
| O=C(Nc1ccc(Oc2ccccc2)cc1)c1ccco1 | -3.88% |
| CCCn1c(C)cc(C(=O)COC(=O)c2c(C)nn(-c3ccccc3)c2C)c1C | -7.34% |
| CCn1c(C)nc2cc(C(=O)NNS(=O)(=O)c3ccc(C)cc3C)ccc21 | 2.77% |
| C[C@@]12CC[C@H]3c4ccc(O)cc4CC[C@@H]3[C@H]1CC[C@H]2OC(=O)CCC1CCCC1 | 39.6% |
| CCOc1ccc(N=C2NC(=O)S/C2=C\c2ccc(O)cc2)cc1 | -8.11% |
| Cc1nn(-c2ncc(C(F)(F)F)cc2Cl)c(=O)n1-c1ccccc1 | 9.91% |
| COC(=O)Nc1ccc(S(=O)(=O)N2CCN(CCN3C(=O)C4C5C=CC(C5)C4C3=O)CC2)cc1 (centres undefined) | 6.97% |
| COc1ccc(C2=NO[C@@H]3C(=O)N(Cc4ccccc4)C(=O)[C@H]23)cc1OC | 4.9% |
| FC(F)(F)c1ccc2nnc(-c3c(Cl)cccc3Cl)n2c1 | -1.74% |
| CCOCCCNC(=O)C(NC(=O)CNC(=O)c1ccccc1)c1ccc(C)cc1 (centres undefined) | -6.68% |
| CN(C)c1ccc(CNC2C3CC4CC(C3)CC2C4)cc1 (centres undefined) | 8.16% |
| Cc1cccc(-n2c(Cc3cc(=O)[nH]c(=O)[nH]3)nnc2SC(C)C)c1 | 62% (active) |
| Cn1nc(-c2ccccc2)c(-c2nc(-c3ccc(Cl)cc3)no2)c1Cl | 2.93% |
| OC[C@@H]1O[C@H](n2cnc3c(SCc4ccccc4)ncnc32)[C@H](O)[C@H]1O | 4.63% |

| SMILES | inhibition |
| --- | --- |
| COc1ccc(CN(CC(=O)NC2CCCC2)C(=O)CCC(=O)Nc2cc(C)on2)cc1 | -0.48% |
| Cc1cccc(NC(=O)CSc2nc3c(c(=O)[nH]2)CCCC3)c1C | 5.9% |
| COC(=O)c1ccc(NC(=O)C23CC4CC(C2)CC(n2cnc(Cl)n2)(C4)C3)cc1 | 4.51% |
| C[C@H](CCC(=O)O)[C@@H]1CC[C@@H]2[C@H]3CC[C@H]4C[C@@H](O)CC[C@]4(C)[C@@H]3C[C@H](O)[C@]21C | -5.18% |
| Cc1ccc(-c2cc(C(=O)NCC3CCCO3)c3ccccc3n2)o1 (centres undefined) | 0.54% |
| C=CCN(N=Nc1cccc([N+](=O)[O-])c1)c1cccc([N+](=O)[O-])c1 | 5.93% |
| Cc1nn(Cc2ccccc2)c2c1C(c1ccccc1)C(C#N)=C(N)O2 (centres undefined) | 5.74% |
| c1ccc(CC2CCN(c3nc4ccccc4n4cnnc34)CC2)cc1 | -10% |
| COCCOCCn1cnc2ccccc21 | 8.15% |
| c1ccc(C(c2ccccc2)N2CCN(Cc3nnnn3C3CCCCC3)CC2)cc1 | -7.75% |
| CCOC(=O)c1c(NC(=O)CCl)sc(C(=O)N(CC)CC)c1C | 14.1% |
| CCOc1ccc(NC(=O)N(CC(C)C)CC(C)C)cc1 | 3.46% |
| Cc1cccc(-n2c(N)cc(=O)nc2SC(C)C(=O)NC2CCCCC2)c1 (centres undefined) | 5.17% |
| CCC1CCCCN1CCCNC(=O)C1CCC(Cn2c(=O)[nH]c3ccccc3c2=O)CC1 (centres undefined) | 14.2% |
| Cc1ccc(-c2cnc(NC(=O)CCC(=O)N(C)Cc3ccccc3)n2C)cc1 | 8.43% |
| COc1ccc(S(=O)(=O)Nc2ccc(F)cc2)c(C)c1C | -18.5% |
| CC(C)CCNC(=O)Cn1c(=O)oc2cc(S(=O)(=O)N3CC(C)CC(C)C3)ccc21 (centres undefined) | 7.82% |
| Cc1cc2nc(SCCN3CCOCC3)[nH]c2cc1C | 2.4% |
| O=C(NC1CCC(O)CC1)c1ccc(S(=O)(=O)NCc2ccco2)cc1 (centres undefined) | 1.61% |
| CCC(c1nnnn1C1CCCC1)N1CCN(C(=O)c2ccco2)CC1 (centres undefined) | 56.9% (active) |

| SMILES | inhibition |
| --- | --- |
| O=C(O)[C@@H]1CS[C@]2(CCCN(Cc3ccccc3)C2)N1 | 7.7% |
| Oc1c(Br)cc(CN(Cc2cc(Br)c(O)c(Br)c2)C2CCCCC2)cc1Br | 98.7% (active) |
| O=C(NCC(=O)N(Cc1cccs1)C(C(=O)NC1CCCCC1)c1ccco1)c1cccs1 (centres undefined) | 0.62% |
| CCOCCOCCC(C(=O)O)P(=O)(c1ccccc1)c1ccccc1 (centres undefined) | 71.7% (active) |
| COc1ccc(NC(=S)N2N=CCC2c2ccccc2)cc1 (centres undefined) | -1.54% |
| Cc1cc(NC(=O)CS(=O)(=O)c2cn(C)c3ccccc23)no1 | -0.74% |
| COc1ccc(S(=O)(=O)N/N=C\c2ccc(OC)c(COc3ccc(C)cc3[N+](=O)[O-])c2)cc1 | -3.11% |
| O=C(c1cccc(N2CCCC2=O)c1)N1CCOCC1 | -6% |
| O=C(N/N=C/c1ccc(O)cc1)/C(=C/c1ccc([N+](=O)[O-])cc1)NC(=O)c1ccccc1 | -3.81% |
| Cc1noc(COc2ccccc2OCc2onc(C)c2Cl)c1Cl | -10.7% |
| CCOc1ccc(NC(=O)C2CCCN(C(=O)Nc3ccccc3)C2)cc1 (centres undefined) | 10.5% |
| CC(C)C(c1nnnn1CCc1ccccc1)N1CCN(C(=O)c2ccco2)CC1 (centres undefined) | -1.2% |
| Cc1cc2cc(CNC(=O)c3cccs3)ccc2[nH]1 | 4.85% |
| Cc1ccccc1-n1c(C)cc(/C=C2\NC(=O)NC2=O)c1C | 10.8% |
| Cc1nnc(SCc2nc3ccccc3nc2C)s1 | 1.94% |
| CC(C)(C)c1ccc(C(=O)NCC(=O)OCN2C(=O)c3ccccc3C2=O)cc1 | -15.4% |
| O=C(Nc1ccccc1C(=O)NCCCn1ccnc1)c1ccc(Cl)cc1Cl | -0.02% |
| CS(=O)(=O)c1ccc(/C=N/NC(N)=S)cc1 | 20.2% |
| O=C(O)c1ccc(C(=O)O)c2c(C(=O)O)ccc(C(=O)O)c12 | -1.5% |
